# Test results as given in ChEMBL document CHEMBL4513216, “Probing the Open Global Health Chemical Diversity Library for Multistage-Active Starting Points for Next-Generation Antimalarials” (ACS Infect Dis, 2020).
# Hit rate of the full screen: of about 68,000 compounds, about 2,700 (4%) showed an effect of 50% or more. Many of the other results were omitted from the sample, so strong results are more common in it than they were.
# Tested on: Plasmodium berghei
# Assay: Screen against P. berghei liver stage (PbLuc), transformed with Luciferase, at 2uM
# Type: functional, HepG2
# Conditions: tested at 2 uM
row,Structure (SMILES),INHIBITION [%]
1,COCC1CCN(c2ccnc3ccsc23)C1 (stereo unspecified),15.84
2,Cc1ccc(CNC(C)c2cc(F)ccc2N2CCN(C)CC2)o1 (stereo unspecified),60.84
3,O=C(c1ccco1)N1C[C@@H]2CCN(c3cccnc3)C[C@@H]2C1,-19.54
4,Cc1nc2cc(O)nn2c(C)c1CCC(=O)NCc1cc(Br)cs1,15.28
5,c1nc(N2CCCC2)ncc1CN1CCCC(CN2CCCCC2)C1 (stereo unspecified),52.45
6,O=C(c1ccc2c(c1)[nH]c(=O)n2C1CCC(O)CC1)N1CCOCC1 (stereo unspecified),42.8
7,CCc1cnc(CN(C(C)=O)C2CCN(CCc3cnn(C)c3)C2)o1 (stereo unspecified),1.61
8,CC(C)CCN1C[C@@H]2OCCN(c3ncc(F)cn3)[C@@H]2C1,29.74
9,CCN(CC)C(=O)c1ccc(COc2ccccc2C#N)o1,9.54
10,CCS(=O)(=O)N1CCc2ccc(NC(=O)Nc3cccc(C)c3)cc21,80.54
11,COc1cccc2c1OCC(CNC(=O)Cn1ccnc1C)C2 (stereo unspecified),50.32
12,Cc1cccc(C)c1Oc1ncccc1CNC(=O)C1(C)CCCNC1 (stereo unspecified),50.32
13,CC(C)(O)CCc1cccc(C(=O)NCCC2=CSC3=NCCCN23)c1,9.51
14,COCCn1ccc(=O)c(OCC(=O)Nc2cccc(Cl)c2)c1C,6.41
15,Cc1cc(NC(=O)CN2CCc3cnc(C)nc3C2)on1,42.11
16,CCc1nsc(N2CCCN(C(=O)COc3ccccc3)CC2)n1,-26.86
17,COCCN1CCCC(O)(CN2CCN(c3ncccc3C)CC2)C1=O (stereo unspecified),75.47
18,O=C(CN1C[C@@H]2CC[C@H]1CN(Cc1ccccn1)C2)Nc1ccccc1,-16.18
19,CCN(CC)c1nc(Nc2cccc(C(C)O)c2)nc2ccccc12 (stereo unspecified),6.9
20,Cc1ccc(N2CCC(c3cc(Cc4ccccc4)n[nH]3)CC2)nn1,-45.89
21,CN(C)CC(=O)N1CC[C@H]2OCC[C@@]2(COCC2CC2)C1,11.87
22,Cc1cccc(-c2noc(CNC(C)Cn3cc(C)cn3)n2)c1 (stereo unspecified),-26.75

row,Structure (SMILES),INHIBITION [%]
1,CC(C)c1nc(C2CCCN2Cc2nccn2CC(F)(F)F)no1 (stereo unspecified),-20.05
2,Cc1nc(N2CCN3CCCCC3C2)nc2cc(S(C)(=O)=O)ccc12 (stereo unspecified),-15.11
3,CCC(=O)NCC(=O)NC(C)c1ccc(OCCC(C)C)cc1 (stereo unspecified),-14.65
4,Nc1nccnc1CC1CCCN(Cc2ccnc3ccccc23)C1 (stereo unspecified),13.02
5,CCn1c(N)nc2cc(C(=O)N(C)Cc3cc(C(C)(C)C)n[nH]3)cnc21,58.17
6,COc1ccc(C(=O)NS(=O)(=O)c2cncc(Br)c2)cc1,53.12
7,O=C(Nc1nc2c(s1)CN(S(=O)(=O)C1CC1)CC2)Nc1ccccc1F,47.9
8,COC1CCN(CCNc2ncc(Br)cc2C)CC1,-4.26
9,CNc1nc(C2CCCN2C(C)=O)nc2c1CN(CCO)CC2 (stereo unspecified),-0.83
10,Cc1nn(Cc2ccc(C(=O)NCCCN3CCCC3=O)o2)c(C)c1Cl,26.37
11,Cn1ccnc1SCC(=O)NCCC1CCCO1 (stereo unspecified),-38.4
12,Cc1ccc(NC(=O)N(CCO)CCO)c(OCc2ccccc2)c1,68.73
13,Cn1ccc(C(=O)Nc2cccc(-c3ccc4c(c3)CCO4)n2)cc1=O,-17.18
14,CNC(=O)c1cccc(CCNc2ncc(Br)cn2)c1,12.41
15,CN(Cc1cscn1)C1CCN(C(=O)OC(C)(C)C)CC1,-33.82
16,CN(C)CCCC(=O)NC1CC(C)(C)Cc2nc(C(C)(C)C)ncc21 (stereo unspecified),35.56
17,Cc1noc(Cl)c1CCC(=O)N1CCN(CC(C)(C)O)CC1,21.89
18,COc1ccccc1N1CCN(C(=O)c2ccoc2)CC1,-2.44
19,Cc1nc(N2CCOCC2)nc2c1CCN(C(=O)C1CCCCC1)CC2,36.99
20,CCS(=O)(=O)N1C[C@H]2CN(c3cnn(C)c3)C(=O)[C@H]2C1,-33.15
21,Cc1ccc(S(=O)(=O)N2CC[C@@H]3C[C@H](NC(=O)c4ccncc4)[C@@H]32)cc1,20.51
22,CN(Cc1ccno1)C(=O)c1cccc(CC2CCNCC2)c1,38.67

row,Structure (SMILES),INHIBITION [%]
1,CN(C)C(=O)c1cc2c(s1)CCN(C(=O)CCCN1CCCCC1)C2,17.2
2,CS(=O)(=O)N1CCO[C@@H]2CN(C(=O)Cc3cccs3)CC[C@@H]2C1,20.87
3,CCc1nc(C)sc1CNC1CCN(Cc2ccccc2)C1 (stereo unspecified),26.74
4,Cc1noc(C(C)N2CCN(c3ccc(C#N)cn3)CC2)n1 (stereo unspecified),25.35
5,Cc1ccc(C(=O)N2CCN(C(=O)Nc3ccccn3)CC2)o1,60.93
6,CCNC(=O)C(C)NC(=O)Nc1ccccc1SCC (stereo unspecified),60.13
7,Cc1cc(C(F)(F)F)nn1C(C)C(=O)NN1CCN(C)CC1 (stereo unspecified),32.88
8,CC(C)c1ccc(OCCC(=O)N2CCCN(C(N)=O)CC2)cc1,19.71
9,CSC1=Nc2c(cnn2-c2cccc(Cl)c2)C2=NCCCN12,18.15
10,CC1CN(CC(=O)Nc2nncs2)CCN1Cc1nccn1C (stereo unspecified),-11.91
11,C[C@@H]1CN(C(=O)CCc2nncn2C)C[C@@]1(O)C1CCC1,52.08
12,CCc1cnc(CNC(=O)NCCc2ccc(O)cc2)s1,47.59
13,CN(C)C[C@@H]1CN(C(=O)c2cc(F)ccc2F)C[C@@H]1CO,-0.3
14,CC(NCC(=O)Nc1ccc(N2CCCCCC2)cc1)c1cccs1 (stereo unspecified),23.68
15,CCC(C)S(=O)(=O)N1CCc2nc(C3CCNCC3)ncc2C1 (stereo unspecified),-0.83
16,Cc1ccccc1CS(=O)(=O)CC(=O)N(C)Cc1ccccc1,34.25
17,CC(NC(=O)N1CCC[C@H]1CO)c1noc(-c2ccccc2)n1 (stereo partly specified),5.28
18,CCc1noc(C2CCN(C(=O)CCn3nc(C)cc3C)CC2)n1,12.3
19,Cc1cccc(-n2cc(C(=O)N3CCCC(n4cccn4)C3)nn2)c1 (stereo unspecified),58.53
20,Cc1nc(C)n(CC2CCCCN2CC(=O)Nc2nnc(C)s2)n1 (stereo unspecified),19.97
21,COc1ccc(F)cc1CN1CCCC(c2cc(C(N)=O)[nH]n2)C1 (stereo unspecified),30.91
22,OCC1CCCN1c1cc(NCCc2ccccn2)ncn1 (stereo unspecified),-13.49

row,Structure (SMILES),INHIBITION [%]
1,CCCS(=O)(=O)N1CCN(c2ccc3nnc(CC)n3n2)CC1,8.76
2,CC(C)n1nc(CNc2ncccn2)c2c1CN(C1CCOCC1)CC2,38.49
3,NC(=O)c1ccc2c(c1)nc1n2CCN(Cc2cccnc2)C1,8.41
4,CCOCC(O)CN1CCN(C(=O)c2ccncc2)CC1 (stereo unspecified),69.01
5,CCS(=O)(=O)N(C)CCCNC(=O)c1cc(Cl)cc2cccnc12,61.08
6,Cc1ccc(S(=O)(=O)N2CCC(S(=O)(=O)c3nncn3C)CC2)cc1C,-19.3
7,CC(NC(=O)NCCn1ccnc1)c1ccc2c(c1)OCCCO2 (stereo unspecified),-16.99
8,CC(C)n1[nH]c(=O)c2c1NC(=O)CSC2c1cccc(OCC(N)=O)c1 (stereo unspecified),9.29
9,CCc1nnc2n1CCN(C(=O)c1cc3c(F)cccc3[nH]1)C2,9.17
10,O=C(NCC1CC1)C1CN(Cc2cccs2)Cc2ccnn2C1 (stereo unspecified),23.53
11,CC(C)(C)c1nc(NS(=O)(=O)c2ccc(F)cc2)no1,-56.23
12,CCOCC(O)CN1CCN(C(=O)c2ccccc2F)CC1 (stereo unspecified),30.29
13,Cc1nc(CN(C)C2CCN(Cc3nnc(C4CC4)o3)C2)no1 (stereo unspecified),49.01
14,CCc1nc(C)c(-c2nccn2CC2CC(=O)N(CC)C2)[nH]1 (stereo unspecified),-5.65
15,NCCc1cccc(CN2CCN(c3ccccc3)C(=O)C2)c1,22.72
16,O=C(C1CC1)N1CCN2C[C@H](c3ccccc3)[C@@H](CO)[C@H]2C1,7.41
17,CSCC(C)(O)CNc1cccc(F)c1C(C)=O (stereo unspecified),8.75
18,CN(CCCNc1cc(N2CCCC2CO)ncn1)S(C)(=O)=O (stereo unspecified),22.75
19,Cc1nn(-c2ccccc2)c(C)c1CNC(=O)NC1CC(=O)N(C)C1 (stereo unspecified),62.39
20,Cc1ccoc1C(=O)N1C[C@@H](OCC2CC2)[C@H]2OCCC[C@H]21,8.25
21,Cc1c(F)cccc1CN1CCn2nc(CNC(=O)N(C)C)cc2C1,21.08
22,COc1cc2c(cc1CN1CCc3sccc3C1C)OCO2 (stereo unspecified),59.65

row,Structure (SMILES),INHIBITION [%]
1,Nc1no[n+]([O-])c1C(=O)NCc1cccnc1,-3.26
2,O=C(NCCCN1CCOCC1)c1cc(-c2ccccc2)[nH]n1,-55.91
3,Cc1cc(=O)n2ncnc2n1CC(O)c1cc(Cl)ccc1Cl (stereo unspecified),50.59
4,Cc1cnc2c(c1NCc1ccc(F)cc1)c(=O)n(C)c(=O)n2C,-5.61
5,CCCS(=O)(=O)NCC1OCCc2cn(CC3CCOCC3)nc21 (stereo unspecified),12.95
6,CCc1nnc(CN(CC)C(=O)C2CC(=O)N(C3CC3)C2)o1 (stereo unspecified),10.02
7,Cc1ccc(CN2CCC(n3cc(CN4CCC(O)CC4)nn3)CC2)s1,35.7
8,c1cncc(-c2ncnc3c2CCN(Cc2cccs2)CC3)c1,24.42
9,CC(C)c1nnc2n1CCN(C(=O)c1ccc(CN(C)C)cc1)C2,50.72
10,Cc1nc(Nc2ncc(C)s2)cc(C2CCCN2)n1 (stereo unspecified),-30.88
11,Cn1cccc1CN1CCC2(CCCN(C(=O)c3cccnc3)C2)CC1,61.08
12,CCOCC1CN(Cc2ccoc2)Cc2nn(C)cc21 (stereo unspecified),-55.93
13,Cc1ccccc1OC1CCN(CC(=O)Nc2ccn(C)n2)CC1,9.02
14,COc1cc(CNCc2ccnc(N3CCCC3)c2)cc(OC)c1,-2.71
15,Cc1nc(CN(C)C2CCN(CCn3cc(C#N)cn3)C2)no1 (stereo unspecified),-27.5
16,Cc1noc(C(C)C)c1C(=O)NCCCN1CCCCCC1=O,77.68
17,Cc1cc(NC(=O)Cn2cc(C#N)c(=O)c3cc(Br)ccc32)no1,3.43
18,CN(c1ccccc1)S(=O)(=O)c1cc2c(c(C(=O)O)c1)OCCO2,53.19
